Screening results: PubChem, National Center for Advancing Translational Sciences (NCATS)
PLK1 PBD block = qHTS for Inhibitors of PLK1-PDB (polo-like kinase 1 - polo-box domain): Primary Screen; Serine/threonine-protein kinase PLK1 (Homo sapiens), P53350; Plk1 PBD binding of FITC phosphopeptide, fluorescence polarization; Potency, µM, without a hit: max response, negative = inhibition, hits mostly inhibitors; 360,000 compounds, 2.8% hits; AID 720504, 2013; note: potency is the fitted concentration of half-maximal effect; series mostly up to about 57 µM; nearly all actives have a fitted effect of over 65% in size
Sfp PPTase inh = qHTS Assay for Inhibitors of Bacillus subtilis Sfp phosphopantetheinyl transferase (PPTase) | 4'-phosphopantetheinyl transferase ffp (Bacillus subtilis), Q9F4F7 | Potency, µM, for inactives: largest response in the series, negative = inhibition, actives largely listed as inhibitors | Biochemical Sfp PPTase activity, qHTS | 310,000 compounds, 3.5% hits;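 note: the enzyme is Sfp with the accession as filed and its product quenches rhodamine fluorescence; potency is the fitted concentration of half-maximal effect; 0% = enzyme reaction without inhibitor and -100% = no enzyme wells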
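After 15 min at room temperature with compound, 15 nM Sfp received 5 uM rhodamine-CoA plus 12.5 uM BHQ-2-ybbR (50 mM Hepes pH 7.6, 10 mM MgCl2). Rate came from the fluorescence difference over 30 min, ex 525/em 598 nm.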
VDR inhibitor = Inhibitors of the vitamin D receptor (VDR): qHTS; Vitamin D3 receptor (Homo sapiens), P11473; VDR-SRC2-3 peptide fluorescence polarization, 2 h; Potency, µM, inactives show max response, negative = inhibition, hits mostly inhibitors; 400,000 compounds, 0.93% hits; AID 504847, 2011; note: potency is the fitted concentration of half-maximal effect
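Fluorescence polarization assay of small-molecule disruption of VDR binding to coregulator peptide SRC2-3. Compounds and controls pin-transferred, then read after 2 h incubation at ambient room temperature.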
MmCpn inh = Inhibitors of TCP-1 ring complex (TRiC) of Methanococcus maripaludis (MmCpn): qHTS. Chaperonin Mm-Cpn (Methanococcus maripaludis). Potency, µM (top dose mostly 76.9 µM), for the others: top-dose activity, negative = inhibition, most hits filed as inhibitors. purified Mm-Cpn ATPase, ADP Transcreener TR-FRET. 330,000 compounds, 0.031% hits; note: potency is the fitted concentration of half-maximal effect; nearly all actives have a fitted effect of over 80% in size
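ATPase read-out: TR-FRET ADP immunoassay (anti-ADP Eu cryptate vs ADP-d2), ex 320 nm, em 590/665 nm; signal drops as ADP forms. Enzyme 25 nM, ATP 10 uM, 30 min at 37°C after 10 min compound preincubation.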
G9a inh = qHTS Assay for Inhibitors of Histone Lysine Methyltransferase G9a. Histone-lysine N-methyltransferase EHMT2 (Homo sapiens), Q96KQ7. 350,000 compounds, 8.8% hits. Potency, µM (doses to about 102 µM), for the others: at the highest dose activity, negative = inhibition, actives largely listed as inhibitors. G9a H3K9 monomethylation, AlphaScreen, 2 h; note: potency is the fitted concentration of half-maximal effect; nearly all actives have a fitted effect of over 75% in size
Target sequence (Q96KQ7 913-1193 limits assumed): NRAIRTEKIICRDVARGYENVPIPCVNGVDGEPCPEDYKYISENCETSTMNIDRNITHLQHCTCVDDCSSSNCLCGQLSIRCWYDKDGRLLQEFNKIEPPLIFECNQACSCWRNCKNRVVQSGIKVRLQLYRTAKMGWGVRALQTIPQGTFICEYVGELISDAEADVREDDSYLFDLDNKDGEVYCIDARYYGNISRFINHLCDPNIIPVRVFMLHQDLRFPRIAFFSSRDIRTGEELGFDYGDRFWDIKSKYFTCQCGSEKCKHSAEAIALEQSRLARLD
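Methyltransferase reactions run at room temperature for 2 h (20 nM enzyme, 500 nM biotin-H3K9 peptide, 20 uM SAM) after a 15 min compound preincubation; product detected by AlphaScreen beads and anti-H3K9me1 antibody.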
CCT chaperon mod = High-Throughput Screening for Modulators of Cytosolic Chaperonin Activity; purified chaperonin ATPase assay, HTRF ADP detection, 30 min; activity change, % (no concentration beside the values), hits read low; 360,000 compounds, 0.3% hits; in the data active = activity change below about -30%
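TRiC (40 or 20 nM final, by batch activity) in 30 mM Tris pH 7.4, 100 mM KCl, 5 mM MgCl2, 1 mM DTT was treated with compound at 76 uM single dose, then 10 uM ATP, 30 min at 37 °C. ADP was read by HTRF Transcreener.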
* = called active by the depositor; ? = inconclusive; / = no result shown; [ ] = another dose, or the depositor's remark. The list is not random: actives were taken first. Their share in the collection is about 10%. Unless noted, calls come from the whole dose curve; as a rule, active = well fitted curve in the direction sought with a large enough effect; inconclusive = small, poorly fitted or top-dose-only effect, or another doubt; inactive = no such curve, though single readings can be large; an effect the other way counts as inactive or inconclusive. Unless noted, % is set by controls: 0 for no effect and ±100 for the full control effect.

SMILES | PLK1 PBD block | Sfp PPTase inh | VDR inhibitor | MmCpn inh | G9a inh | CCT chaperon mod
CC(/C=C1\SC(=S)N(CCC(=O)Nc2ccc(O)cc2)C1=O)=C\c1ccccc1 | -0.9% | 4.7% | 0.3% | 2.1% | -13.1% | 0.0
COc1ccc(S(=O)(=O)N2CCCN(CC(=O)Nc3ccc(OC)c(Cl)c3)CC2)cc1 | -24.1% | -8.7% | 5.5% | -3.3% | 44.7µM* | 1.8
COC(=O)c1ccc(Sc2ccc(C)cc2)c(N)c1 | 26.7µM* | 50.1µM* | -24.6% | -11.8% | -39.2%[12.7 µM] | -1.3
CN(C)CCC(=O)C(Cc1ccccc1)c1ccccc1 (configuration not stated) | 4.74µM* | / | 44.7µM* | / | / | 0.1
CC(C)(C)c1ccc(OCC(O)CN2CCN(c3ccccn3)CC2)cc1 (configuration not stated) | 0.8% | 14.9% | -4.0% | 0.9% | 50.1µM* | -1.7
CCCS(=O)(=O)N1CCN(C2Cc3ccccc3C2)CC1 | -10.4% | 89.1µM* | -18.3% | -0.3% | / | -0.9
COc1ccc(Cl)cc1NC(=O)c1cc2nc(-c3ccc4c(c3)OCO4)cc(C(F)(F)F)n2n1 | / | / | 11.0% | / | -6.4%[59 µM] | /
Cc1cc(SC(C)C(=O)NCC(=O)Nc2ccc(F)c(F)c2F)nc2ccccc12 (configuration not stated) | -25.4% | 7.2% | -6.0% | -17.3% | 22.9% | -3.7
CCCC1S/C(=N/N=C/c2cccs2)NC1=O (configuration not stated) | 16.8µM* | -11.2% | 5.6% | -10.9% | 15.7%[59 µM] | -1.3
CC(C)(C)/C(O)=C/c1nc2cc(Cl)ccc2oc1=O | -3.1% | ? | -18.7% | -1.7% | 44.7µM* | -2.2
Cc1cccc(N2CCN(C(=O)COc3cccc4c3OC(C)(C)C4)CC2)c1C | ? | ? | -8.1% | 1.6% | 44.7µM* | -2.5
O=C(/C(=C/O)N=Nc1ccccc1)c1ccco1 | -5.0% | -3.5% | 10.1% | ? | -48.5% | 0.6
CC(=O)Oc1ccc2oc(/C=C/N(C)C)c([N+](=O)[O-])c2c1 | -3.2% | 8.7% | 10.4% | -4.8% | ? | -1.6
CC(NS(=O)(=O)c1ccc(Br)cc1)C(=O)NCCc1ccccc1 (configuration not stated) | -4.1% | -16.5% | 6.9% | 1.0% | 39.8µM* | 2.4
COc1ccc(OC)c(C2c3c(oc4ccccc4c3=O)C(=O)N2CCCN(C)C)c1 (configuration not stated) | -1.7% | 10.1% | -5.3% | -1.4% | ? | -1.0
Cc1cc(C)cc(OC(=O)c2cc(-c3ccc4c(c3)OCCO4)on2)c1 | / | / | 8.7% | / | -11.8%[59 µM] | /
O=[N+]([O-])c1ccccc1CNC1CCCCCC1 | -10.5% | -18.6% | 1.9% | -0.2% | 22.4µM* | -0.8
CCOc1ccc(S(=O)(=O)Nc2nc3ccccc3nc2Nc2ccc(OC)cc2)cc1 | / | / | -11.6% | / | 0.6%[59 µM] | /
O=C1c2ccccc2-c2onc3ccc(NCCCn4ccnc4)c1c23 | 1.5µM* | -1.3% | -25.2% | -29.2% | -25.9%[12.7 µM] | 0.6
CC(NC(=O)C1CCCC1)C1CC2CCC1C2 (configuration not stated) | -5.6% | 3.6% | -2.1% | -0.4% | 30.3%[59 µM] | -40.8*
CCC(C)(C)c1ccc(Oc2cccc(C(=O)O)c2)cc1 | ? | 18.2% | -11.7% | 0.9% | 6.9% | 1.1
O=C1C2Sc3[nH]c(=O)sc3C(c3ccccc3)C2C(=O)N1c1ccccc1 (configuration not stated) | -20.0% | 79.4µM* | -7.3% | 0.9% | -3.7%[0.501 µM] | 0.8
Cc1nn(-c2ccccc2)c2ncc(C(=O)c3cc(Cl)ccc3O)cc12 | -4.6% | 2.2% | -23.0% | 1.0% | 0.794µM* | 1.8
CCOC(=O)c1cc(-c2ccccc2)n(-c2cccc(C(=O)Nc3cccc(C)c3)c2)c1C | / | / | 11.8% | / | ? | /
CC(=O)c1cccc(NC(=O)CN2CCN(Cc3ccccc3)CC2)c1 | -4.2% | 56.2µM* | -22.6% | -3.1% | 7.08µM* | -3.0
Cc1ccc(CC(=O)NCCCc2ccccc2)cc1 | -8.5% | -0.5% | 11.7% | ? | -11.6%[59 µM] | -2.6
